The inhibition is the drop in the measured response relative to a control, in per cent.

Assay [1] is described as follows: inhibitors of TNFa-induced NFkB p65 translocation, primary screen, imaging, HUVEC, MLSMR starter and 10KST1 sets (AID 438;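 active = inhibition above 20% together with a positive visual image hit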;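 note: compound added about 3h40 before a 20 min TNFalpha stimulation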;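 for inhibition: signal is the nuclear over cytoplasmic p65 intensity ratio per well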). The settings on record: HUVEC TNFa-induced p65 nuclear translocation; cell count: measured here: nuclei count (cytotoxicity indicator), at 2.08 µM; inhibition: at 2 µM, stronger effect = higher value, 0% TNFa-plus-vehicle, 100% no-TNFa wells.
Assay [2] in a line: reduction of polyQ htt aggregates in cells – imaging, exon1htt(103Q)mCFP cells, high-content imaging, primary screen (AID 483;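 active = visual image review flags a hit and inhibition of aggregation exceeds 20%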;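 note: compound exposure lasted 3 days before fixation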;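 for nuclei count: percent of the per-plate median nuclei count of sample wells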). The settings on record: exon1htt(103Q)mCFP cell line, aggregate imaging, at 2 µM; inhibition of aggregation: stronger effect = higher value; nuclei count: measured here: cell count, toxicity.
The nature of assay [3]: endothelial E-selectin expression blockers – imaging, HUVEC, immunofluorescence, MLSMR starter and 10KST1 sets, primary screen (AID 487;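 active = visually confirmed hit in the image check and inhibition above 20%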;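 for inhibition: signal is fraction of cell area covered by stained E-selectin grains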;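 for nuclei count: 100% = median nuclei count of all wells on the same plate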). The following applies: HUVEC TNFalpha-induced E-selectin immunofluorescence imaging, at 2 µM; inhibition: stronger effect = higher value; nuclei count: measured here: cell number, toxicity.
Assay [4] concerns the target Voltage-gated potassium channel subunit beta-2 (Rattus norvegicus) (UniProt P62483). Kind of assay: inhibitors of rat Kvbeta2 reductase activity – biochemical, NADPH fluorescence, primary screen (AID 622;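 active = fluorescence slope higher than the sample average by over 3 SD, cut at about -0.22 in these data, passing the limit was not always enough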;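 note: slope of raw intensity against log time taken from 70 to 1610 s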). The following applies: recombinant KvBeta, 4-cyanobenzaldehyde reduction, at 10 µM, stronger effect = higher value.
Assay [5] shares this target. Kind of assay: enhancers of rat Kvbeta2 NADPH turnover – biochemical, NADPH fluorescence, primary screen (AID 623;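 active = NADPH fluorescence slope more negative than the mean of all samples by about 3 SD, 99.7% confidence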;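 note: fluorescence intensity change per second fitted from 20 to 320 s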). The following applies: Recombinant KvBeta, NADPH fluorescence decrease slope, 10 min; at 10 µM; stronger effect = lower value.
For assay [6], the target named is Alpha-2C adrenergic receptor (Homo sapiens) (UniProt P18825). Kind of assay: compounds altering alpha2C-coupled GIRK flux – cell-based, HEK293 alpha2C/GIRK1/2, thallium flux, primary screen (AID 624;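 active = fluorescence slope after compound addition differing from the mean of all screened samples at 99.7% confidence, in either direction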;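 note: slope of fluorescence ratio to pre-addition baseline per second over 15 to 24 s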). The settings on record: thallium flux BTC fluorescence, at 10 µM, actives lie on both sides.
Sequence of Alpha-2C adrenergic receptor (Homo sapiens) (P18825 whole entry, looked up): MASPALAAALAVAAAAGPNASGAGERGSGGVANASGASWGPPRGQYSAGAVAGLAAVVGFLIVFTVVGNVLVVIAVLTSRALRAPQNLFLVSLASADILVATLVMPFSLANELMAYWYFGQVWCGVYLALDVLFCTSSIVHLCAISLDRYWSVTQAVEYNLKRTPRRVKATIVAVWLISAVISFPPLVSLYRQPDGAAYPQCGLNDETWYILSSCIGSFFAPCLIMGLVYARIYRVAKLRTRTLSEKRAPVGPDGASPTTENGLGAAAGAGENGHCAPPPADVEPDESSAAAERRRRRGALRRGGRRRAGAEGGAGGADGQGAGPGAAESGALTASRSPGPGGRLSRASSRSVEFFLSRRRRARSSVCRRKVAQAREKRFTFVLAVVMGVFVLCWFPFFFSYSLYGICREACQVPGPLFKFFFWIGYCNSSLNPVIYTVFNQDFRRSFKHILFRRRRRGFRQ
Assay [7] can be described thus: blockers of RIG-like receptor reporter activation – cell-based, Sendai virus stimulus, luciferase, 10K MLSCN set, TLR/RLR signaling modifier project, primary screen (AID 602276).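 Note: firefly luciferase from ISG56 promoter only with Renilla not read in this screen; 0% = Sendai virus plus DMSO and 100% = medium plus DMSO without virus.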 The following applies: HEK293 RL24 IRF3 luciferase reporter, at 10 µM, stronger effect = higher value. (In a reporter assay the amount or activity of a reporter protein is the signal.)
Assay [8] in a line: TLR3 IRF3 reporter activation blockers – cell-based, poly I:C stimulus, luciferase, 10K MLSCN set, primary screen (AID 602277;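 active = inhibition of the reporter signal at or above 50%; inactive = inhibition below 50%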). The following applies: HEK293-TLR3 RL24 IRF3 luciferase reporter, at 10 µM, stronger effect = higher value.

Active and inactive are the calls of the source.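 Rule for the calls, unless noted: active = inhibition at or above 50% at 10 µM; inactive = inhibition below 50%.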

Sequence of Voltage-gated potassium channel subunit beta-2 (Rattus norvegicus) (P62483 whole entry, looked up): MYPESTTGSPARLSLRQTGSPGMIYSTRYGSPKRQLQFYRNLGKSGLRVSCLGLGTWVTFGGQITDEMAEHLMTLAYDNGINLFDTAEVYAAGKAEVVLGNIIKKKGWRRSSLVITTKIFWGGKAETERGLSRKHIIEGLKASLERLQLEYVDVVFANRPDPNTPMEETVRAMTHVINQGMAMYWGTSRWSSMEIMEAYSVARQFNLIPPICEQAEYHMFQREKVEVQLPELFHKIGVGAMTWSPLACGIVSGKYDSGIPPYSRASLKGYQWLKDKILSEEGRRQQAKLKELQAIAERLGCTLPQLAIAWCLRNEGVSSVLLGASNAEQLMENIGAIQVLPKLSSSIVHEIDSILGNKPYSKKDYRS

Regarding `CCN(CC)CCCNc1oc(-c2cccc(Cl)c2)nc1C#N`, in assay [1], the cell count came to 729. Further, the inhibition in assay [1] is -11.9% (inactive); in assay [3] it was -37.9% (inactive); in assay [7], 8.46% (inactive); in assay [8] it was 27.9% (inactive). For the same compound, in assay [2], the inhibition of aggregation was -13.5% (inactive). In addition, the nuclei count came out at 98.2% in assay [2] and 112% in assay [3]. In addition, the fluorescence slope in assay [4] is -0.0368 (active). Further, the NADPH fluorescence slope in assay [5] is -1.1e-05 (inactive). Also, in assay [6], the slope was 0.00338 (inactive).
With `O=C(CCS(=O)(=O)c1cc(Br)cc2c1N(C(=O)C1CC1)CC2)NCC1CCCO1` (centres undefined), in assay [1], the cell count was 415. In addition, the inhibition in assay [1] was -0.6% (inactive); in assay [3] it was -15.8% (inactive); in assay [7] it was 12.5% (inactive); in assay [8], -10.9% (inactive). The inhibition of aggregation in assay [2] was -16.1% (inactive). For the same compound, the figures for the nuclei count in assay [2] and in assay [3] were 105% and 85.8%, respectively. Besides, the fluorescence slope in assay [4] is -0.314 (inactive). The NADPH fluorescence slope in assay [5] is -1.2e-05 (inactive). Also, the slope in assay [6] is 0.00703 (inactive).
For `Clc1cccc(-c2nnc(-c3ccccc3)o2)c1`, the cell count in assay [1] was 610. The inhibition is -15.9% (inactive) in assay [1], 4.7% (inactive) in assay [3], -18.1% (inactive) in assay [7] and -47% (inactive) in assay [8]. The inhibition of aggregation in assay [2] was -13.5% (inactive). Moreover, the values for the nuclei count in assay [2] and in assay [3] were 110% and 124%, respectively. Moreover, the fluorescence slope in assay [4] is -0.391 (inactive). Also, the NADPH fluorescence slope in assay [5] was 3.1e-05 (inactive). Further, the slope in assay [6] was 0.00595 (inactive).
`COc1cccc(-c2noc(C3CCCN(C(=O)Cc4ccccc4)C3)n2)c1` (centres undefined): in assay [1], the cell count stood at 276. In addition, the inhibition is -2.8% (inactive) in assay [1], 18.4% (inactive) in assay [3], 9.8% (inactive) in assay [7] and 14.1% (inactive) in assay [8]. The inhibition of aggregation in assay [2] is 5.5% (inactive). The nuclei count in assay [2] came to 109%; in assay [3] it was 115%. In addition, the fluorescence slope in assay [4] was -0.609 (inactive). Also, the NADPH fluorescence slope in assay [5] is -8.5e-06 (inactive). The slope in assay [6] is 0.00584 (inactive).
Take `N#CC1=C(SCC(=O)NC23CC4CC(CC(C4)C2)C3)NC(=O)C(C#N)C12CCCCC2` (centres undefined): the cell count in assay [1] is 755. Further, the inhibition in assay [1] is -9.3% (inactive); in assay [3], -142% (inactive); in assay [7], 16.3% (inactive); in assay [8] it was -22.7% (inactive). Further, the inhibition of aggregation in assay [2] was 16.9% (inactive). Besides, the nuclei count came out at 100% in assay [2] and 123% in assay [3]. Moreover, in assay [4], the fluorescence slope was -0.519 (inactive). In assay [5], the NADPH fluorescence slope was -6.2e-05 (inactive). Further, in assay [6], the slope is 0.00603 (inactive).
With `CN(Cc1ccccc1)C(=O)CNC(=O)Cn1cnc2ccccc2c1=O`, the cell count in assay [1] worked out at 773. For the same compound, the inhibition in assay [1] was 1.1% (inactive); in assay [3], -18.9% (inactive); in assay [7], 4.6% (inactive); in assay [8] it was 10.1% (inactive). Also, in assay [2], the inhibition of aggregation was -13.9% (inactive). Besides, the nuclei count in assay [2] worked out at 95.7%; in assay [3], 111%. Further, the fluorescence slope in assay [4] was -0.602 (inactive). For the same compound, the NADPH fluorescence slope in assay [5] is -2.5e-06 (inactive). In addition, the slope in assay [6] was 0.00729 (inactive).
On to `COc1ccc(N2CCN(C(=O)c3c(-c4ccccc4)noc3C)CC2)cc1`, for which the cell count in assay [1] was found to be 650. The inhibition in assay [1] was 1.1% (inactive); in assay [3], -7.4% (inactive); in assay [7], -19.4% (inactive); in assay [8], -16.5% (inactive). Also, the inhibition of aggregation in assay [2] is -16% (inactive). Besides, the results for the nuclei count in assay [2] and in assay [3] were 90.4% and 96%, respectively. Moreover, in assay [4], the fluorescence slope was -0.578 (inactive). The NADPH fluorescence slope in assay [5] is -3.3e-05 (inactive). Moreover, in assay [6], the slope was 0.00611 (inactive).
Regarding `O=C(Cn1cnc2ccccc2c1=O)NCCC(=O)N1CCN(c2ccccc2)CC1`, the cell count in assay [1] amounted to 383. For the same compound, the inhibition in assay [1] was -10.7% (inactive); in assay [3], 12.8% (inactive); in assay [7], 15.8% (inactive); in assay [8], 23.6% (inactive). In assay [2], the inhibition of aggregation is 8.8% (inactive). The results for the nuclei count in assay [2] and in assay [3] were 99.4% and 95.3%, respectively. Besides, in assay [4], the fluorescence slope is -0.405 (inactive). Further, the NADPH fluorescence slope in assay [5] was -9.9e-05 (inactive). For the same compound, the slope in assay [6] was 0.0056 (inactive).
For the compound `O=C(NCCC1=CCCCC1)C1CC(=O)N(C2CCCCCC2)C1` (centres undefined), in assay [1], the cell count amounted to 645. In addition, the inhibition in assay [1] was -4.4% (inactive); in assay [3], -41.7% (inactive); in assay [7] it was 5.65% (inactive); in assay [8], 27.5% (inactive). The inhibition of aggregation in assay [2] was -46.5% (inactive). For the same compound, the nuclei count in assay [2] was 45.9%; in assay [3], 126%. Also, the fluorescence slope in assay [4] is -0.367 (inactive). The NADPH fluorescence slope in assay [5] was -6.2e-05 (inactive). Further, the slope in assay [6] was 0.00623 (inactive).
Take `CC(=O)N1CCN(C(=O)COc2ccc(Br)cc2)CC1`: the cell count in assay [1] was 518. The inhibition in assay [1] was -6.3% (inactive); in assay [3] it was -21.9% (inactive); in assay [7] it was 5.88% (inactive); in assay [8] it was 13.4% (inactive). The inhibition of aggregation in assay [2] is -1.5% (inactive). In addition, the nuclei count in assay [2] was 93.7%; in assay [3], 139%. For the same compound, in assay [4], the fluorescence slope was -0.592 (inactive). Besides, the NADPH fluorescence slope in assay [5] was -5.6e-05 (inactive). Also, in assay [6], the slope is 0.00597 (inactive).
In the case of `CC(=O)Nc1ccc(OCC(O)CN2CCN(c3cccc(Cl)c3)CC2)cc1` (centres undefined), the cell count in assay [1] amounted to 469. The inhibition is 7% (inactive) in assay [1], -27.1% (inactive) in assay [3], 3.23% (inactive) in assay [7] and 21.4% (inactive) in assay [8]. Moreover, the inhibition of aggregation in assay [2] was -19.8% (inactive). Further, the nuclei count in assay [2] and in assay [3] was 115% throughout. The fluorescence slope in assay [4] was -0.481 (inactive). Besides, the NADPH fluorescence slope in assay [5] was -4.2e-05 (inactive). In assay [6], the slope is 0.00626 (inactive).
`CCCN1CCC(NC(=O)Nc2ccc(OC)c(OC)c2)CC1`: the cell count in assay [1] is 308. For the same compound, the inhibition was -0.5% (inactive) in assay [1], -43.3% (inactive) in assay [3], 9.89% (inactive) in assay [7] and 33.2% (inactive) in assay [8]. The inhibition of aggregation in assay [2] is 12.6% (inactive). Further, the nuclei count in assay [2] is 87.5%; in assay [3], 107%. Moreover, in assay [4], the fluorescence slope was -0.383 (inactive). In addition, the NADPH fluorescence slope in assay [5] is 1.9e-05 (inactive). Besides, the slope in assay [6] was 0.00372 (inactive).
Turning to `O=C(NCc1ccccc1)C1CCCN1S(=O)(=O)c1cccc2cccnc12` (centres undefined), the cell count in assay [1] was 521. Further, the inhibition in assay [1] was -4.4% (inactive); in assay [3] it was -42.2% (inactive); in assay [7], 3.4% (inactive); in assay [8], 34.5% (inactive). The inhibition of aggregation in assay [2] is -7.9% (inactive). The nuclei count in assay [2] was determined as 67.5%; in assay [3] it was 111%. For the same compound, the fluorescence slope in assay [4] was -0.561 (inactive). The NADPH fluorescence slope in assay [5] was 3.4e-05 (inactive). Further, the slope in assay [6] is 0.00702 (inactive).
In the case of `O=C(CC1Oc2ccc(Cl)cc2NC1=O)NC1CCCCCC1` (centres undefined), the cell count in assay [1] came out at 615. The inhibition in assay [1] was -4.3% (inactive); in assay [3], 0.7% (inactive); in assay [7] it was 8.85% (inactive); in assay [8] it was 6.03% (inactive). The inhibition of aggregation in assay [2] is 19.5% (inactive). For the same compound, the nuclei count in assay [2] is 51.7%; in assay [3], 100%. In addition, the fluorescence slope in assay [4] was -0.544 (inactive). The NADPH fluorescence slope in assay [5] is -3.7e-05 (inactive). Besides, the slope in assay [6] was 0.00511 (inactive).

The record behind these values is PubChem BioAssay.
